Mito fusion act: blocks mitochondrial division or promotes mitochondrial fusion | S. cerevisiae fusion-defective mutant growth rescue, CellTiterGlo 48 h | Potency, µM (series often up to 46.1 µM), hits mostly activators | 320,000 compounds, 0.23% hits; further: nearly all actives have a fitted effect of over 45% in size
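Compounds are tested for their ability to restore growth of mitochondrial fusion-defective yeast strains at non-permissive 37C in YPEG medium over 48 hours. Viability is quantified by luciferase luminescence.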
BRCA1 expr up: BRCA1 expression activation | MCF7-BRCA1-FFLuc reporter, luminescence, 48 h; response scale: scaled: vehicle 0%, 10 µM genistein 100% | AID 624202 | Potency, µM (series often up to 46.1 µM), usual class: activators | 380,000 compounds, 1.1% hits; further: nearly all actives have a fitted effect of over 80% in size
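Luminescence from a BRCA1-driven firefly luciferase in MCF7 cells was the read-out, taken 15 min after substrate addition following 48 h compound exposure at 37 °C. Data were normalized to a 10 microM genistein control and DMSO vehicle.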
TCR act: activators of T cell receptors. AID 504894. Potency, µM (series often up to 9.22 µM), usual class: activators. primary human leukocytes, anti-CD3, IL-2 HTRF, 48 h. 330,000 tested, under 10 active
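1) Mix primary human leukocytes, a-CD3 beads and compound. 2) Incubate 48 hr. 3) Add HTRF IL-2 reagents (a-IL-2-K, a-IL-2-d2).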
PTHR1 agonist: activates the human parathyroid hormone receptor PTHR1; 410,000 compounds, 0.075% hits; AID 743266; HEK293 GP2 PTHR1 cells, GloSensor cAMP luminescence, 1 h; Potency, µM (highest dose often 115 µM), hits mostly activators; Q03431; further: nearly all actives have a fitted effect of over 55% in size
Target sequence (Q03431 whole entry, looked up): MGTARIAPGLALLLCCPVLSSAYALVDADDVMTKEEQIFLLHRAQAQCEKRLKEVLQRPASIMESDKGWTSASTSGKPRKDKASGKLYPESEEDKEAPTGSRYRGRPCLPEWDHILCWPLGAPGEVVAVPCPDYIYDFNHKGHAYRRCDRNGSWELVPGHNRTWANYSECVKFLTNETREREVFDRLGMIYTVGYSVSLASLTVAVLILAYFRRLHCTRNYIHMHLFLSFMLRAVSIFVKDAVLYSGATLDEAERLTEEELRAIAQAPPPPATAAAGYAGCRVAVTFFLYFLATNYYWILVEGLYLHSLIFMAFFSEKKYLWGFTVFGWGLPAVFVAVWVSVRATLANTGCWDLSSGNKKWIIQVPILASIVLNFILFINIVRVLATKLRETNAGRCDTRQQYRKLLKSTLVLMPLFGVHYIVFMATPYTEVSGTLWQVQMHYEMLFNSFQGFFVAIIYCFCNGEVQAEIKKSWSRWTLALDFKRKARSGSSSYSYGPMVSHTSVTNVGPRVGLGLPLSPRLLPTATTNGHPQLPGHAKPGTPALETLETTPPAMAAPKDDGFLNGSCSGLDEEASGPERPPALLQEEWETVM
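HEK-293-derived GP2 cells expressing PTHR1 and a GloSensor cAMP reporter, 3,000/well, plated overnight, given luciferin plus IBMX (each 0.5 mM as added) for 1 h at 37 °C, then compound for 1 h at 37 °C. Luminescence was read after 15 min at room temperature.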
Chronic BCR inh: blocks chronic active B-cell receptor signaling | ABC-DLBCL IkBa-CBG/CBR reporter, luminescence ratio, 4 h | Potency, µM (titrated, usually from 46.1 µM), actives largely listed as inhibitors | 340,000 compounds, 0.05% hits | AID 493014; active means well fitted inhibition curve with a large enough effect in the signal ratio, with a control signal flat, not every such curve was filed as active; inconclusive means small, poorly fitted or top-dose-only effect, or effect the other way, or a change in a side signal; the % refers to the signal ratio
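TMD8 ABC-DLBCL cells carrying doxycycline-inducible green luciferase fused to IkappaBalpha plus unfused red luciferase were exposed to compounds (up to 46 uM) for 4 hrs at 37C. Activity came from the overlap-corrected green/red luminescence ratio.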
IL-2 act: activators of IL-2; IL-2 activation reporter assay, cell-based qHTS; stimulated with anti-CD3/CD4/CD28 beads; in transgenic mouse T cells; activation, % (series mostly up to about 46 µM); AID 652025; 360,000 compounds, 0.065% hits; in the data active means activation above about 50%; inconclusive means mostly about 30% to 49%
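Unstimulated transgenic mouse T cells; 60-min compound exposure; bead-based TCR/CD4/CD28 stimulation; 18 h culture, 37 degrees C; dual fluorescence (EGFP, DsRed) plate cytometry.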
A number is an active result; 0 = inactive; ? = inconclusive; - = no result given. Compounds with a hit are over-represented: about 1.3% of the library has one in this group of screens. Unless noted, the call rests on the fitted dose curve; in most records, active means well fitted curve in the direction sought with a large enough effect; inconclusive means small, poorly fitted or top-dose-only effect, or another doubt; inactive means no such curve, though single readings can be large; an effect the other way counts as inactive or inconclusive.

SMILES	Mito fusion act	BRCA1 expr up	TCR act	PTHR1 agonist	Chronic BCR inh	IL-2 act
O=C(c1ccc2oc(CCCc3ccccc3)nc2c1)N1CCCC1	0	7.08µM	0	0	?	0
Cc1cc(NC(=O)CC2CCCC2)ccc1Br	0	8.9µM	0	0	?	0
S=C(Nc1ccccc1Cl)N(Cc1ccccc1)Cc1ccccn1	18µM	0	0	0	?	0
CCC(=O)Nc1ccc2oc(-c3cccnc3)nc2c1	0	10µM	0	0	?	0
CCOC(=O)Cc1csc(NC(=O)c2cnc3sc(C)cn3c2=O)n1	0	11µM	0	0	0	0
COc1ccc(C2CC2/C(=N/O)c2ccccc2)cc1 (stereo not drawn)	0	11.2µM	0	0	?	0
O=C(CSc1ccc2ccccc2n1)N1CCC(c2noc3ccc(F)cc23)CC1	20µM	0	0	0	0	0
O=C(Nc1ccc2c(c1)OCO2)Nc1ccc2c(c1)OCO2	0	?	0	0	0	0
Cn1cc(CCC(=O)NCc2cccc(Cl)c2)c2ccccc21	32µM	0	0	0	0	0
Cc1sc(=NC(=O)c2ccco2)n(C)c1-c1ccc(Cl)cc1	0	6.31µM	0	0	0	0
O=C(N/N=C/c1ccc2ccccc2c1)c1ccc(COc2ccc3c(c2)CCC3)o1	0	2µM	0	0	?	0
O=C(O)c1ccc(-c2nc3scc(-c4ccccc4)c3c(=O)[nH]2)cc1	0	0	0	17.8µM	?	0
C=C1CCC2C(C)(C)[C@H](O)CC[C@@]2(C)[C@@H]1COc1cc(=O)oc2ccccc12 (stereo partly drawn)	14µM	0	0	0	0	0
CCCC(=O)n1nc(-c2ccc(Cl)cc2)nc1SC	0	0	0	0	0	0
Cc1ccc(NC(=O)CCCc2ccccc2)nc1	0	11µM	0	0	?	0
Oc1oc(-c2ccccc2)nc1C=Nc1cccc2ccccc12	11.2µM	0	0	0	?	0
O=C(OCC(=O)N1CCOCC1)c1ccc2ccccc2c1O	0	3.2µM	0	0	?	0
Cc1ccc(NC(=O)N2CCCCCC2)cc1	0	7.94µM	0	0	0	0
Cc1ccc(N(C(=O)Cn2nnc(-c3ccc(F)cc3)n2)C(C(=O)NC(C)(C)C)c2ccncc2)cc1 (stereo not drawn)	0	0	0	44.7µM	0	0
Cn1cc(S(=O)(=O)c2ccccc2)c(=O)c2cc(F)c(N3CCN(c4ccc(F)cc4)CC3)cc21	-	-	-	61µM	-	-
O=c1[nH]c(CN2CCN(S(=O)(=O)c3ccccc3C(F)(F)F)CC2)nc2sc3c(c12)CCCC3	0	0	0	0	0	0
CC(NC(=O)Cn1cc(Br)c([N+](=O)[O-])n1)c1ccccc1 (stereo not drawn)	0	0	0	0	0	0
CC(C)(Oc1ccc(Cl)cc1)C(=O)NCC1CCCO1 (stereo not drawn)	0	0	0	0	0	0
O=C(Nc1cccnc1Cl)c1cc2c(s1)-c1ccccc1OC2	0	0	0	0	?	0
COc1ccc(NC(=O)CCCc2ccccc2)cc1OC	0	11µM	0	0	?	0
SMILES	Mito fusion act	BRCA1 expr up	TCR act	PTHR1 agonist	Chronic BCR inh	IL-2 act
Cc1ccc2nc(-c3ccccc3)c(Cc3ccccc3C(F)(F)F)n2c1	-	2.5µM	-	0	-	0
O=C(NCCCCCCNC(=O)c1cncc(O)c1)c1cncc(O)c1	7.9µM	0	0	0	0	0
COC(=O)c1ccccc1NC(=O)Cn1cnc2sc(C)c(S(=O)(=O)N3CCC(C)CC3)c2c1=O	-	-	-	0	-	-
CC(=O)Nc1ccc(NC(=S)NC(=O)/C=C/c2ccco2)cc1	0	0	0	0	0	0
C=CCc1cccc2cc(-c3nc4ccc(C)cc4[nH]3)c(=O)oc12	-	2µM	-	0	?	-
O=C(Nc1ccc2ncccc2c1)c1cccc(Br)c1	0	2.2µM	0	0	?	0
C=C(c1nc2ccccc2s1)C1Cc2cccc3c2N(CCC3)C1 (stereo not drawn)	-	0	-	-	-	-
COc1cccc(-c2cc(C(=O)NCc3ccco3)no2)c1	0	7.9µM	-	0	?	0
CCn1cnc2cc(NCc3ccc(Br)cc3)ccc21	0	4.47µM	0	0	0	0
Cc1oc(-c2ccccc2Cl)nc1CS(=O)CC(=O)N1CCN(c2cccc(C(F)(F)F)c2)CC1 (stereo not drawn)	-	-	-	0	0	-
Cc1ccc(NC(=O)c2ccc(C(C)(C)C)cc2)cc1[N+](=O)[O-]	0	8.9µM	0	0	0	0
O=C(Nc1nc(-c2ccccc2)cs1)C1CCCCN1S(=O)(=O)c1ccc(Cl)cc1 (stereo not drawn)	18µM	0	0	0	0	0
CS(=O)(=O)c1ccccc1NC(=O)COc1ccccc1C(=O)Nc1ccccc1	-	0	-	-	-	-
c1ccc(CCCc2nc(-c3ccccn3)no2)cc1	0	7.1µM	0	0	?	0
CN(C)c1ccc(/C=N/NC(=O)c2cnc3ccccc3c2)cc1	0	0	0	0	?	170.2
Cc1ccc(OCc2nc(-c3ccc(Cl)cc3)n[nH]2)cc1	?	0	-	?	0	0
Cc1ccc(COn2c(-c3ccc(Cl)cc3)nc3ccc([N+](=O)[O-])cc32)cc1	0	10µM	0	0	0	0
CCCCNc1c(-c2ccc(-c3cccc(Cl)c3)cc2)nc2ccccn12	0	8.9µM	0	0	0	0
Cc1ccc2cc3cc(C(=O)N4CC(C)CC(C)C4)oc3nc2c1 (stereo not drawn)	0	0	0	0	?	0
CCc1ccc(NC(=O)C(=O)NCc2ccccn2)cc1	0	3.5µM	-	0	?	0
CCn1nnnc1Sc1nc(C)nc2scc(-c3ccccc3)c12	-	0	-	-	-	-
CC(C)C(=O)Nc1ccc2oc(-c3cc(F)c(F)cc3Cl)nc2c1	0	2.8µM	0	0	0	0
COC(=O)c1ccc(OCC(O)CN2CCN(C(=O)c3ccco3)CC2)c(OC)c1 (stereo not drawn)	0	0	0	0	0	0
C[C@H](CO)N1C[C@H](C)[C@H](CN(C)Cc2cccc(C(F)(F)F)c2)OCc2ccccc2-c2c(n(C)c3ccccc23)C1=O	-	0	-	0	-	0
CCCCn1cnc2sc(-c3ccccc3)cc2c1=O	0	?	0	0	0	0
O=C(/C=C/c1ccccc1[N+](=O)[O-])Nc1ccccc1	0	7.1µM	0	0	?	0
CN(C)/C=C/C(=O)c1ccc(Cl)cc1	0	0	0	0	0	0
CCCNC(=O)c1cc(C2CCCCN2C(=O)c2ccc(C(C)C)cc2)on1 (stereo not drawn)	-	0	-	0	-	0
CCOC(=O)c1ccc(NC(=O)Cn2cc(C(=O)c3ccc(Cl)cc3)c(=O)c3ccc(C)nc32)cc1	-	-	-	0	-	-
Cc1c(CNC2CCCCC2)c(C(=O)O)c(C)n1Cc1c(F)cccc1Cl	-	-	-	0	-	-

Source: PubChem BioAssay (National Center for Advancing Translational Sciences (NCATS))
